In PubChem BioAssay AID1159580 (chemical genetic matrix, 2015):
Several values for one entry are separate records, joined by “and”; a condition that tells them apart may be missing. Identical values can stand only once. The whole screen tested about 5,500 compounds, of which about 2,000 (36%) were called active. Roughly 18% stayed inconclusive and do not appear here. Rule as the data show it: active = normalized growth mostly below about 0.91 (no sharp cut-off); inconclusive = no clear call, values can overlap the other calls; inactive = mostly above about 0.92. This is one part of the list.

Test: chemical genetic growth profiling, strain panel (AID 1159580);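 also: tested at 20 µM; growth read once vehicle control cultures reached saturation at 30 °C; 1 = growth at the plate median or of vehicle wells; lower values mean less growth of the strain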
Conditions: growth OD

Measured: normalized growth

CCC1C(=O)OCC1Cc1cncn1C (stereo unspecified)
inactive: S. cerevisiae deletion strains, locus YJR075W, strain HOC1, active compounds read low 1.01 and 0.997 and 1.02 | S. cerevisiae deletion strains, locus YKL009W, strain mrt4, active compounds read low 0.99 and 0.991 | S. cerevisiae deletion strains, locus YKL068W, active compounds read low 1 and 0.995 | S. cerevisiae deletion strains, locus YKL085W, strain MDH1 (second series), active compounds read low 1.01 and 1.04 | S. cerevisiae deletion strains, locus YKL085W, strain MDH1, active compounds read low 1.01 and 1.04 | S. cerevisiae deletion strains, locus YKL160W, strain elf1, active compounds read low 1.03 and 1.01 | S. cerevisiae deletion strains, locus YKL190W, strain CNB1, active compounds read low 1.02 and 1.01 | S. cerevisiae deletion strains, locus YKR001C, strain vps1, active compounds read low 1.01 | S. cerevisiae deletion strains, locus YKR026C, strain gcn3, active compounds read low 1.02 and 0.993 | S. cerevisiae deletion strains, locus YKR091W, strain srl3, active compounds read low 1.02 | S. cerevisiae deletion strains, locus YLL001W, strain dnm1, active compounds read low 1.02 | S. cerevisiae deletion strains, locus YLL026W, active compounds read low 1.01 and 1.02 | S. cerevisiae deletion strains, locus YLL041C, strain sdh2, active compounds read low 1.01 and 1.02 | S. cerevisiae deletion strains, locus YLR027C, strain aat2, active compounds read low 1.02 and 1.01 | S. cerevisiae deletion strains, locus YLR039C, strain RIC1, active compounds read low 1.02 and 1.07 | S. cerevisiae deletion strains, locus YLR058C, strain SHM2, active compounds read low 1.01 | S. cerevisiae deletion strains, locus YLR102C, strain apc9, active compounds read low 1.01 and 0.998 | S. cerevisiae deletion strains, locus YLR113W, strain HOG1, active compounds read low 0.972 | S. cerevisiae deletion strains, locus YLR221C, strain rsa3, active compounds read low 1.02 and 1.01 | S. cerevisiae deletion strains, locus YLR258W, strain gsy2, active compounds read low 1.02 and 1.01 | S. cerevisiae deletion strains, locus YLR262C, strain YPT6 (second series), active compounds read low 1.04 and 1.05 | S. cerevisiae deletion strains, locus YLR262C, strain YPT6, active compounds read low 1.04 and 1.1 | S. cerevisiae deletion strains, locus YLR268W, strain sec22, active compounds read low 1.06 and 0.999 | S. cerevisiae deletion strains, locus YLR320W, strain mms22, active compounds read low 1.03 and 1.02 | S. cerevisiae deletion strains, locus YLR330W, strain CHS5, active compounds read low 1.01 | S. cerevisiae deletion strains, locus YLR342W, strain FKS1 (second series), active compounds read low 0.996 and 1 | S. cerevisiae deletion strains, locus YLR342W, strain FKS1, active compounds read low 1.02 | S. cerevisiae deletion strains, locus YLR357W, strain rsc2, active compounds read low 0.988 and 0.997 | S. cerevisiae deletion strains, locus YLR370C, strain arc18, active compounds read low 1.01 and 1.02 | S. cerevisiae deletion strains, locus YLR371W, strain rom2, active compounds read low 1.01 and 0.995 | S. cerevisiae deletion strains, locus YLR384C, strain iki3, active compounds read low 1.02 and 1.03 | S. cerevisiae deletion strains, locus YLR418C, strain cdc73, active compounds read low 1.02 | S. cerevisiae deletion strains, locus YML016C, strain PPZ1, active compounds read low 1.01 | S. cerevisiae deletion strains, locus YML032C, strain rad52, active compounds read low 1.03 and 0.985 | S. cerevisiae deletion strains, locus YML120C, strain ndi1, active compounds read low 1.02 and 1.03 | S. cerevisiae deletion strains, locus YML124C, strain tub3, active compounds read low 1.01 and 0.994 | S. cerevisiae deletion strains, locus YMR058W, strain fet3, active compounds read low 1.01 and 1.02 | S. cerevisiae deletion strains, locus YMR078C, strain ctf18, active compounds read low 1.02 and 0.99 | S. cerevisiae deletion strains, locus YMR125W, strain sto1, active compounds read low 1.02 | S. cerevisiae deletion strains, locus YMR129W, active compounds read low 1.01 and 1.02 | S. cerevisiae deletion strains, locus YMR205C, strain PFK2, active compounds read low 1.04 and 1.02 | S. cerevisiae deletion strains, locus YMR223W, strain ubp8, active compounds read low 0.991 and 1 | S. cerevisiae deletion strains, locus YMR231W, strain pep5, active compounds read low 1.02 and 1.01 | S. cerevisiae deletion strains, locus YMR263W, strain SAP30, active compounds read low 1.01 and 0.995 and 1.02 | S. cerevisiae deletion strains, locus YMR307W, strain GAS1, active compounds read low 0.989 and 1.01 and 0.99 | S. cerevisiae deletion strains, locus YNL067W, strain RPL9B, active compounds read low 1.01 | S. cerevisiae deletion strains, locus YNL071W, strain lat1, active compounds read low 1.01 and 1.02 | S. cerevisiae deletion strains, locus YNL128W, strain TEP1, active compounds read low 1.01 | S. cerevisiae deletion strains, locus YNL153C, strain GIM3, active compounds read low 1.02 and 0.971 | S. cerevisiae deletion strains, locus YNL175C, strain NOP13, active compounds read low 1.01 and 0.972 | S. cerevisiae deletion strains, locus YNL183C, strain NPR1, active compounds read low 0.95 | S. cerevisiae deletion strains, locus YNL197C, strain WHI3, active compounds read low 1.01 and 0.989 | S. cerevisiae deletion strains, locus YNL209W, strain ssb2, active compounds read low 1.02 | S. cerevisiae deletion strains, locus YNL224C, strain SQS1, active compounds read low 1 and 0.989 | S. cerevisiae deletion strains, locus YNL233W, strain BNI4, active compounds read low 1.01 and 1.02 | S. cerevisiae deletion strains, locus YNL248C, strain rpa49, active compounds read low 1 and 1.01 | S. cerevisiae deletion strains, locus YNL250W, strain rad50, active compounds read low 1.01 and 0.986 | S. cerevisiae deletion strains, locus YNL271C, strain bni1, active compounds read low 1.01 | S. cerevisiae deletion strains, locus YNL298W, strain CLA4, active compounds read low 1.01 and 0.999 | S. cerevisiae deletion strains, locus YNL307C, strain MCK1, active compounds read low 1.02 and 1.01 | S. cerevisiae deletion strains, locus YNL322C, strain KRE1 (second series), active compounds read low 1.02 | S. cerevisiae deletion strains, locus YNL322C, strain KRE1, active compounds read low 1.01 | S. cerevisiae deletion strains, locus YNR049C, strain mso1, active compounds read low 1.02 and 1.01 | S. cerevisiae deletion strains, locus YNR052C, strain pop2, active compounds read low 1.01 and 0.997 | S. cerevisiae deletion strains, locus YOL006C, strain TOP1, active compounds read low 1.1 and 1.08 | S. cerevisiae deletion strains, locus YOL012C, strain htz1 0.844 and 0.846 | S. cerevisiae deletion strains, locus YOL147C, strain pex11, active compounds read low 1.02 and 0.99 | S. cerevisiae deletion strains, locus YOR001W, strain rrp6, active compounds read low 0.998 and 1.02 | S. cerevisiae deletion strains, locus YOR061W, strain CKA2, active compounds read low 1.01 and 1.02 | S. cerevisiae deletion strains, locus YOR069W, strain VPS5, active compounds read low 1.01 | S. cerevisiae deletion strains, locus YOR070C, strain gyp1, active compounds read low 1.02 | S. cerevisiae deletion strains, locus YOR080W, strain dia2, active compounds read low 1.02 | S. cerevisiae deletion strains, locus YOR083W, strain WHI5 (second series), active compounds read low 0.992 and 1 | S. cerevisiae deletion strains, locus YOR083W, strain WHI5, active compounds read low 1.02 | S. cerevisiae deletion strains, locus YOR106W, strain vam3, active compounds read low 1.02 | S. cerevisiae deletion strains, locus YOR136W, strain idh2, active compounds read low 1.02 and 1 | S. cerevisiae deletion strains, locus YOR144C, strain elg1, active compounds read low 1.02 and 0.993 | S. cerevisiae deletion strains, locus YOR184W, strain ser1, active compounds read low 1.04 and 1.01 | S. cerevisiae deletion strains, locus YOR231W, strain MKK1, active compounds read low 0.976 | S. cerevisiae deletion strains, locus YOR265W, strain rbl2, active compounds read low 1.02 and 1.01 | S. cerevisiae deletion strains, locus YOR270C, strain vph1, active compounds read low 1.02 and 1.07 | S. cerevisiae deletion strains, locus YOR290C, strain snf2, active compounds read low 1.03 and 0.969 | S. cerevisiae deletion strains, locus YOR316C, strain cot1, active compounds read low 1.02 and 0.999 | S. cerevisiae deletion strains, locus YPL051W, strain arl3, active compounds read low 1.02 and 1.01 | S. cerevisiae deletion strains, locus YPL055C, strain LGE1, active compounds read low 1.06 and 1 | S. cerevisiae deletion strains, locus YPL078C, strain atp4, active compounds read low 1.02 and 1.01 | S. cerevisiae deletion strains, locus YPL106C, strain sse1, active compounds read low 1.02 | S. cerevisiae deletion strains, locus YPL240C, strain hsp82, active compounds read low 1.03 and 1.02 | S. cerevisiae deletion strains, locus YPL241C, strain CIN2, active compounds read low 1.01 | S. cerevisiae deletion strains, locus YPL256C, strain CLN2, active compounds read low 0.979 | S. cerevisiae deletion strains, locus YPR119W, strain clb2, active compounds read low 1.01 and 0.99 | S. cerevisiae deletion strains, locus YPR141C, strain kar3, active compounds read low 1.01 and 1 | S. cerevisiae deletion strains, locus YPR163C, strain tif3, active compounds read low 1.03 and 0.994 | S. cerevisiae deletion strains, locus YPR167C, strain met16, active compounds read low 1.02 and 0.995 | S. cerevisiae deletion strains, strain wtn01, active compounds read low 1.03 and 0.997 | S. cerevisiae strains, strain wild type, active compounds read low 1.01
